L major viab: Leishmania major promastigote growth inhibition, primary screen. actives 9% (n = 200,000). inhibition, % at 10 µM. Leishmania major promastigotes, resazurin fluorescence viability; in the data active means inhibition above about 50%;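 further: promastigotes grown with compound for 44 hours at 28 °C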
Insulin prom inh: inhibitors of insulin promoter-driven GFP, primary screen, imaging, TRM-6 cells (human fetal islet line), eGFP reporter, cell count. reporter expression induced with tamoxifen. inhibition, % at 2 µM. actives 0.9% (n = 130,000);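 active means inhibition above the mean plus 3 SD, with well images judged a real hit on visual review, cut at about 60% in these data, passing the limit was not always enough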
WT yeast gro inh: growth inhibition of WT strain, primary screen, mitochondrial fusion inhibitor project, WT and mutant strains, chemical genetic; mitochondrial fusion phenotypic screen; inhibition, % at 10 µM; actives 2.1% (n = 190,000); AID 1362, 2008; in the data active means inhibition above about 58%; tested in S. cerevisiae
Insulin prom up: insulin promoter activators in MIN6 cells, imaging, high-content screening, mouse beta cells; MIN6 insulin promoter-GFP reporter; stronger effect = higher value; AID 1625, 2009; z-score at 5 µM; actives 0.3% (n = 190,000);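 active means z-score above 3 at 5 µM with at least 500 cells counted in the well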
Autophagy mod: autophagy modulators in MEF cells, primary screen, imaging, high-content, MEF GFP-LC3; calls only at 10 µM (by protocol); MEF GFP-LC3 puncta imaging; test concentration mostly 10 µM; actives 0.98% (n = 190,000);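 active means percentage of spot-positive cells more than 3 SD above its plate mean, without a fluorescence outlier flag or 80% toxicity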;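 further: spot-positive cell cutoff set from DMSO-treated cells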
Numbers without * were called inactive; i = inactive; ? = inconclusive; . = not tested or not shown; + = active, no number. In the library only some 11% were active in any assay of this set; here they are far more common.

SMILES	L major viab	Insulin prom inh	WT yeast gro inh	Insulin prom up	Autophagy mod
Cc1cccc(OCCOCCN2CCOCC2)c1C	88*	36	-6	-0.04	i
C=CCN1C(=O)CSc2ccc(C(=O)NCc3cccs3)cc21	16	-11	-1	-0.75	i
CC1CC(=O)C2=C(C1)OC(N)=C(C#N)C2c1coc2ccccc2c1=O (configuration not stated)	6	-32	-26	3*	i
CCSc1nnc(NC(=O)C2CCCN(S(=O)(=O)c3cnc[nH]3)C2)s1 (configuration not stated)	-8	.	-11	-1.9	.
COc1ccc(-c2nc(C(N)=O)c3[nH]c(=O)n(-c4cccc(Cl)c4)c3n2)cc1OC	60*	-110	.	-0.45	i
C=CCc1cc(Cl)ccc1OCCOCCNC(C)(C)C	99*	.	12	-1.8	+
c1ccc(Nc2cccc(Nc3ccccc3)c2)cc1	30	34	71*	0.02	i
CCN(c1cccc(C(F)(F)F)c1)S(=O)(=O)c1ccc2c(c1)CCN2C(C)=O	60*	45	-13	-0.26	i
CC1N(C)c2cccc3cccc(c23)N1C	5	-469	51	.	i
COc1ccc(CCn2c(C3CCCCC3)nc3c(c(=O)c4ccccc4n3C)c2=O)cc1	.	.	.	-3.4	.
COC(CNC(=O)c1cccc(-n2c(=S)[nH]c3cc(Cl)ccc3c2=O)c1)OC	-8	29	-14	0.2	i
O=C(c1cc2cc([N+](=O)[O-])ccc2oc1=O)N1CCN(C2CCCCC2)CC1	-1	.	-2	1.4	i
O=C(Nc1cc(-c2ccccc2)[nH]n1)c1ccccc1F	.	.	.	-0.34	.
CCOC(=O)C(=O)Nc1cc(C)on1	-7	-14	-14	0.2	i
Nc1nonc1-c1nc2ccccc2n1Cc1ccccc1	0	-13	2	0.13	+
CC(OC(=O)Cc1c(F)cccc1Cl)C(=O)NCCC1=CCCCC1 (configuration not stated)	52*	-54	-13	-0.17	i
COc1ccc(/C=N/NC(=S)SC)cc1OC	33	-7	61*	-0.01	i
CCc1n[nH]c(=S)n1/N=C/c1ccc(N(C)c2ccccc2)cc1	29	.	72*	-0.44	i
Cc1cccc(-n2c(=S)[nH]c3nc4c(cc3c2=O)COC(C)(C)C4)c1	.	.	.	-0.7	.
CCCN(CCC)C(=O)CC(c1ccccc1)c1cc(Br)ccc1O (configuration not stated)	30	-57	76*	0.21	i
CC(=O)NCCOC(=O)Nc1sc(=S)n(C)c1C	-10	-11	-9	.	i
Cc1ccc(C(=O)N2CCN(c3cnn(C)c(=O)c3Cl)CC2)cc1	5	.	4	0.06	i
Cc1ccnc(N2C(=O)c3cccc4c([N+](=O)[O-])ccc(c34)C2=O)c1	100*	.	57	3.1*	i
O=Cc1sc(Nc2ccccc2)nc1Cl	8	-245	-13	3.7*	i
O=C(Nc1nc2c(s1)CN(Cc1ccccc1)CC2)c1cccc(S(=O)(=O)N2CCc3ccccc32)c1	62*	-25	-23	0.79	i
SMILES	L major viab	Insulin prom inh	WT yeast gro inh	Insulin prom up	Autophagy mod
S=c1[nH]nc([C@@H]2C[C@H]2c2ccccc2)n1-c1ccccc1Cl	.	.	.	-0.15	.
CCCS(=O)(=O)c1c(S(=O)(=O)CCC)c2cc(CC)ccn2c1C(=O)OC	16	.	70*	-1.6	i
CC(C)(C)c1ccc(OCCNC(=S)NC(=O)c2cccnc2)cc1	53*	52	50	-0.34	i
Cc1c(Br)cc(C(=O)OC2CCN(C)CC2)c(C)c1C	86*	3	-6	-1.5	+
COCCn1c(=O)[nH]c(=O)c2c1nc(-c1cc(Br)c3c(c1)OCO3)n2Cc1ccccc1	13	.	5	-1.6	i
Cc1cccc(NC(=S)N(CCCN2CCOCC2)C(C)c2cc3ccccc3o2)c1C (configuration not stated)	80*	47	4	0.23	i
O=[N+]([O-])c1cc(S(=O)(=O)Nc2ccccc2)ccc1N1CCN(c2ccc(O)cc2)CC1	79*	21	18	0.36	i
Cc1ccc(-c2cc(C(=O)N3N=C(C(F)F)CC3(O)C(F)F)c3ccccc3n2)cc1C (configuration not stated)	61*	7	92*	0.12	i
O=C1NC(=S)S/C1=C\c1ccc(SCc2ccccc2)o1	1	.	83*	1.6	i
Cc1cccc(OCCNc2cc(N3CCN(CCO)CC3)ccc2[N+](=O)[O-])c1	44	-29	31	-0.54	i
Cc1ccc(S(=O)(=O)N2CCC(C(=O)NCCc3ccccc3)CC2)cc1	-2	13	16	-1	i
CCC(=O)c1ccc(OCC(O)CN2CCN(c3ccc(F)cc3)CC2)cc1 (configuration not stated)	-4	.	8	0.29	i
COc1cccc(NC(=S)NN=C2CCCCCC2)c1	47	.	47	-0.26	i
CCCc1noc2c1C(c1cc(Br)ccc1F)C(C#N)=C(N)N2 (configuration not stated)	28	.	1	-0.33	i
CC(C)(C)C(=O)NC(=S)NNC(=O)c1ccc(-c2ccccc2)cc1	97*	?	67*	-2.8	i
COc1ccc(/C=C/C(=O)OCC(=O)Nc2ccc(Cl)c(S(=O)(=O)N(C)C)c2)cc1OC	-5	-15	4	0.52	i
Cc1cc2oc(=O)cc(CN3CCN(C/C=C/c4ccccc4)CC3)c2cc1O	100*	33	9	-3.5	i
Cc1ccc(Nc2ncccc2C(N)=O)cc1[N+](=O)[O-]	-6	.	-8	-0.3	i
CC1CCN(C(=O)CSc2nnc(Cc3cccn3C)n2-c2ccc(F)cc2)CC1	-4	71*	10	-1.6	i
COCCNC(=S)N/N=C(\C)CCc1ccc2c(c1)OCO2	4	.	-14	0.62	i
Nc1n[nH]c(=S)n1/N=C1/C(=O)Nc2ccccc21	-6	22	-9	-0.29	i
COC(=O)c1nnn(CC(=O)NC(=O)Nc2cccc(Cl)c2C)c1C(=O)OC	6	44	0	-0.27	i
Cc1ccc(Cn2ccc(=O)c(OCc3c(Cl)cccc3Cl)c2C)cc1	97*	-41	77*	.	i
COc1ccc(-c2[nH]n(-c3ccc([N+](=O)[O-])cc3)c(=O)c2C=NCc2ccncc2)cc1	99*	26	18	0.41	i
CS(=O)(=O)N(Cc1cc2ccccc2[nH]c1=O)C1CCCCC1	-1	-67	94*	-0.11	i
CCc1cccc2c(C(=O)CSc3nncn3-c3ccccc3OC)c[nH]c12	8	-26	-10	1.4	i
CCCCOCCCNC(=O)/C=C/c1ccccc1Cl	3	-11	.	.	i
Cc1ccc(-n2c(C)cc(C(=O)CN3CCOCC3)c2C)cc1C	57*	14	-11	-0.41	i

Screens deposited in PubChem by several laboratories.
